This note sets out measurements from ChEMBL document CHEMBL4513216, “Probing the Open Global Health Chemical Diversity Library for Multistage-Active Starting Points for Next-Generation Antimalarials” (ACS Infect Dis, 2020).

Screen size: about 69,000 compounds; about 8,600 (12%) showed an effect of 50% or more. Only a selection was taken, and strong results are over-represented in it overall.

For this assay, the system named is Plasmodium berghei. Description: Screen against P. berghei liver stage (PbLuc), transformed with Luciferase, at 10uM. The format is functional, HepG2. To be noted: tested at 10 uM.
Turning to `CNC(=O)C1(c2cnccn2)CCCN1C(=O)c1c(F)cccc1F` (stereo unspecified), the INHIBITION is 34%.
As for `CCS(=O)(=O)N1CCc2c(cccc2NC(=O)NCCOC)C1`, the INHIBITION was determined as 3.95%.
Turning to `Cc1cnn(CC2CN(Cc3csc(C4CCCC4)n3)CCO2)c1` (stereo unspecified), the INHIBITION was -6.44%.
Turning to `CC(C)OCCN1CCN(C(C)c2nc(C3CC3)no2)CC1` (stereo unspecified), the INHIBITION is listed as 33.6%.
On to `CNc1[nH]nc(N)c1NC(=O)c1ccccc1`, for which the INHIBITION was determined as 17.6%.
In the case of `Cc1ccc(NC2CCCN(Cc3ccc(Cl)cc3)C2)nn1` (stereo unspecified), the INHIBITION is reported as -20%.
Turning to `O=C1CCCC2(CCN(C(=O)c3ccccn3)CC2)N1`, the INHIBITION was determined as 17.4%.
As for `Cc1nc(C(C)(C)C)sc1C(=O)NCCNc1ncccn1`, the figure is 10%; as for `Cc1n[nH]c(C2CN(C(=O)CCc3cscn3)CCO2)n1` (stereo unspecified), 40.75%.
As for `CS(=O)(=O)N1CCC2(CC1)c1ccccc1[C@@H](N1CCSCC1)[C@@H]2O`, the INHIBITION was 24.4%.
Consider `CCOc1nc2cnccc2n(CC(=O)Nc2ccccc2OC)c1=O`, for which the INHIBITION was determined as -1.45%.
Consider `O=C(c1ncccn1)N1C[C@@H]2CN(Cc3cccnc3)CCO[C@@H]2C1`, for which the INHIBITION was -1.26%.
As for `Cc1nccn1-c1ncccc1NC(=O)CCOCC(C)C`, the figure is 4.66%.
As for `COCC(=O)N1CC(C(=O)NCC2CC2)C2(CCOCC2)C1` (stereo unspecified), the INHIBITION was 15.8%.
With `CCS(=O)(=O)c1ccccc1N1CCC(NC(=O)C(C)C)CC1`, the INHIBITION is -25.8%.
As for `COc1ncccc1CN1CCn2c(C(=O)N3CCCC3)cnc2C1`, the figure is 7.24%; as for `Cc1noc(NC(=O)c2cccc(Br)c2)n1`, 88.2%.
Take `O=S(=O)(CC1CCCCO1)Nc1cc(F)ccc1-n1cccn1` (stereo unspecified): the INHIBITION worked out at 25.7%.
As to `Cc1ncsc1C(=O)NC1CCN(Cc2ccc(C(F)(F)F)cc2)CC1`, the INHIBITION turned out to be 62.6%.
Take `COc1ccc(Nc2nc3c(C)nn(C)c3c(=O)n2C)c(C)c1`: the INHIBITION came to 29%.
As to `CNC(=O)c1ccc(C2CCCN(C(=O)c3c(C)noc3C)C2)nc1` (stereo unspecified), the INHIBITION amounted to 17.1%.
As for `CN(C)[C@@H]1CCN(C(=O)C2CCOCC2)[C@H]1Cc1ccncc1`, the INHIBITION is given as 0.804%.
Under `Cc1noc(C)c1CCC(=O)Nc1ccn(C)n1` stands 71.2%.
As for `Cc1cccc(-n2cc(CNc3ncnc4c3CCNCC4)cn2)c1`, the figure is 16%.
For the compound `CC(=O)N1CCC(c2cncc(N3CCC(O)C3)n2)CC1` (stereo unspecified), the INHIBITION amounted to 23.9%.
For the compound `CCCOC1CCCN(c2ncnc3c2CCN(C(=O)C2CC2)C3)C1` (stereo unspecified), the INHIBITION is given as 49.9%.
Consider `CN(C)C(=O)c1cc(-c2ccc(S(C)(=O)=O)cc2)c2cnn(C)c2n1`, for which the INHIBITION turned out to be 25.9%.
Regarding `Cc1ccc(CNC(=O)C2CCNC(=O)C2)c(OCCC(C)C)c1` (stereo unspecified), the INHIBITION worked out at 58.4%.
For the compound `CN(C)c1nccc(C2CCCCN2Cc2cnn3cccnc23)n1` (stereo unspecified), the INHIBITION is on record as -29.9%.
Under `Cc1cccc(C)c1NC(=O)c1n[nH]c(-n2cnnc2)n1` stands 19.6%.
In the case of `c1csc(N2CCCN(c3nccn4cnnc34)CC2)n1`, the INHIBITION is recorded as -27.8%.
Regarding `CC(=O)N1CCCN(C(=O)NCCOc2ccc3c(c2)CCC3)CC1`, the INHIBITION worked out at 35.15%.
`CC(O)(CNC(=O)c1c(F)cccc1Cl)c1ccco1` (stereo unspecified): the INHIBITION was 55.6%.
In the case of `Cc1nnc2n1CCN(C(=O)c1cc(Cl)c(Br)[nH]1)C2`, the INHIBITION is reported as -33.32%.
With `Cc1cc2c(c(-c3c[nH]c(C)n3)c1)OC(CN)C2` (stereo unspecified), the INHIBITION is 11.6%.
Consider `CCc1ccc(-c2cn3c(C(=O)N[C@H](C(N)=O)[C@@H](C)O)csc3n2)cc1`, for which the INHIBITION is -171%.
With `COc1cccc(OCCCc2cc(C#N)ccn2)c1`, the INHIBITION is given as 55.6%.
`CCc1c(C)nc2cc(C3CCN(CCc4ccccc4)C3)nn2c1O` (stereo unspecified): the INHIBITION is listed as 83.3%.
As for `CN1CCN(CC2CC2)C(=O)C12CCN(C(=O)c1ccnnc1)CC2`, the figure is 5.63%; as for `O=C(c1ccccn1)N1C[C@H]2CCC[C@@]2(COCC2CCOCC2)C1`, 45.1%; as for `O=C(NCCOc1ncc(Cl)cc1Cl)c1ccncc1`, 39.5%.
For `COC(=O)c1ccoc1CN(C)CC(=O)NC1CCS(=O)(=O)C1` (stereo unspecified), the INHIBITION was 17.9%.
With `O=C1N(c2ccsc2)CCC12CCCN(Cc1ccccn1)C2` (stereo unspecified), the INHIBITION is recorded as -6.23%.
In the case of `CCN(CC)c1ccc2ccc(C(=O)N(C)C)cn12`, the INHIBITION amounted to 57.1%.
Regarding `O=S(=O)(Nc1cnc(N2CCOCC2)nc1)c1ccc(C(F)(F)F)cc1`, the INHIBITION turned out to be -18%.
In the case of `CCn1c(CC2CCNCC2)nn(Cc2ccc(C(=O)NC)o2)c1=O`, the INHIBITION stood at 44.8%.
In the case of `COCCNC(=O)CCc1c(C)nn(-c2nc(C)c(C)c(=O)[nH]2)c1C`, the INHIBITION was found to be -8.69%.
As for `COc1cc(Cc2nc3c([nH]2)CC(C)(C)CNC3=O)cc(OC)c1`, the figure is 59.4%; as for `CNC(=O)C1CCCN(c2nc3c(-c4ccccc4)csc3c(=O)[nH]2)C1` (stereo unspecified), 11.6%; as for `CS(=O)(=O)N1CCCC12CCCN(S(=O)(=O)c1ccc(F)c(F)c1)C2` (stereo unspecified), -0.371%.
Take `Cc1cccc(CN2C(=O)CCC23CCN(C(=O)c2ccco2)CC3)n1`: the INHIBITION was determined as -24.5%.
